PubChem BioAssay AID1159580 (chemical genetic matrix, 2015)
Out of some 5,500 compounds screened, about 2,000 (36%) were called active. Another 18% or so got no clear call; they are omitted. No stated cut-off is given here; in the data, active means normalized growth mostly below about 0.91 (no sharp cut-off); inconclusive means no clear call, values can overlap the other calls; inactive means mostly above about 0.92. The list shows a part of the results.

Assay: chemical genetic growth profiling, strain panel (AID 1159580);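 further: tested at 20 µM; growth read once vehicle control cultures reached saturation at 30 °C; 1 = growth at the plate median or of vehicle wells; lower values mean less growth of the strain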
Conditions: growth OD

Measured: normalized growth

CSc1nc(N)n(-c2ccccc2)n1
inactive: S. cerevisiae deletion strains, locus YAL013W, strain DEP1, hits give low values 1 | S. cerevisiae deletion strains, locus YBR229C, strain ROT2, hits give low values 1.02 | S. cerevisiae deletion strains, locus YCL061C, strain MRC1, hits give low values 1.02 | S. cerevisiae deletion strains, locus YDL101C, strain DUN1, hits give low values 1 | S. cerevisiae deletion strains, locus YDL134C, strain PPH21, hits give low values 1.01 | S. cerevisiae deletion strains, locus YDR150W, strain NUM1, hits give low values 0.916 | S. cerevisiae deletion strains, locus YEL061C, strain CIN8, hits give low values 1.06 | S. cerevisiae deletion strains, locus YGR078C, strain PAC10, hits give low values 1 | S. cerevisiae deletion strains, locus YGR229C, strain SMI1, hits give low values 0.99 | S. cerevisiae deletion strains, locus YHR030C, strain SLT2, hits give low values 1.05 | S. cerevisiae deletion strains, locus YHR087W, strain rtc3, hits give low values 1 | S. cerevisiae deletion strains, locus YJR043C, strain POL32, hits give low values 0.989 | S. cerevisiae deletion strains, locus YJR075W, strain HOC1, hits give low values 1 | S. cerevisiae deletion strains, locus YKL190W, strain CNB1, hits give low values 1.01 | S. cerevisiae deletion strains, locus YLR039C, strain RIC1, hits give low values 1.03 | S. cerevisiae deletion strains, locus YLR058C, strain SHM2 (second series), hits give low values 1.02 | S. cerevisiae deletion strains, locus YLR085C, strain ARP6, hits give low values 0.995 | S. cerevisiae deletion strains, locus YLR262C, strain YPT6, hits give low values 1.09 | S. cerevisiae deletion strains, locus YML094W, strain GIM5, hits give low values 0.988 | S. cerevisiae deletion strains, locus YMR219W, strain ESC1, hits give low values 1 | S. cerevisiae deletion strains, locus YMR263W, strain SAP30, hits give low values 1 | S. cerevisiae deletion strains, locus YNL153C, strain GIM3, hits give low values 1 | S. cerevisiae deletion strains, locus YNL298W, strain CLA4 (second series), hits give low values 1 | S. cerevisiae deletion strains, locus YNL322C, strain KRE1, hits give low values 1 | S. cerevisiae deletion strains, locus YNR030W, strain Alg12, hits give low values 1.02 | S. cerevisiae deletion strains, locus YPL055C, strain LGE1, hits give low values 0.994 | S. cerevisiae deletion strains, locus YPL241C, strain CIN2, hits give low values 1.01 | S. cerevisiae deletion strains, locus YPR135W, strain CTF4, hits give low values 1.07 | S. cerevisiae strains, strain wild type, hits give low values 1.01
